# ALDH1A1 block – inhibitors of human aldehyde dehydrogenase 1A1; P00352; Purified ALDH1A1, NADH fluorescence, propionaldehyde substrate; Potency, µM (titrated, usually from 75.3 µM), for the others: at the highest dose activity, negative = inhibition, actives largely listed as inhibitors; 7.3% of 220,000 active; AID 1030; active = well fitted inhibition curve with a large enough effect, not every such curve was filed as active; inconclusive = small, poorly fitted or top-dose-only effect, or another doubt; inactive = no such curve, though single readings can be large or run the other way;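 also: plate controls were no enzyme wells and a reference inhibitor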
# HTT aggregate – reduces HttQ103-GFP aggregates in PC12 cells; PC12 HttQ103-GFP aggregates, Acumen cytometry, 40 h; Potency, µM (top dose mostly 46.1 µM), for the others: at the highest dose activity change, negative = inhibition, hits mostly inhibitors; 1.1% of 220,000 active; AID 1688; also: % is scaled to controls: 0 for no effect and ±100 for the full control effect; nearly all actives have a fitted effect of over 60% in size
#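 Ecdysone-promoter PC12 model expressing HTT exon 1 Q103 fused to GFP, induced by tebufenozide at 100 nM final. Compounds titrated; aggregates sized 1–25 µm scored on a 488 nm laser cytometer.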
# HPGD block – blocks human HPGD enzyme activity. P15428. Potency, µM, for the others: at the top dose activity change, negative = inhibition, most hits filed as inhibitors. purified HPGD, NADH fluorescence kinetic, PGE2 substrate. 4.3% of 150,000 active; active = well fitted inhibition curve with a large enough effect, not every such curve was filed as active; inconclusive = small, poorly fitted or top-dose-only effect, or another doubt; inactive = no such curve, though single readings can be large or run the other way; also: % is scaled to controls: 0 for no effect and ±100 for the full control effect
# Target sequence (P15428 whole entry, looked up): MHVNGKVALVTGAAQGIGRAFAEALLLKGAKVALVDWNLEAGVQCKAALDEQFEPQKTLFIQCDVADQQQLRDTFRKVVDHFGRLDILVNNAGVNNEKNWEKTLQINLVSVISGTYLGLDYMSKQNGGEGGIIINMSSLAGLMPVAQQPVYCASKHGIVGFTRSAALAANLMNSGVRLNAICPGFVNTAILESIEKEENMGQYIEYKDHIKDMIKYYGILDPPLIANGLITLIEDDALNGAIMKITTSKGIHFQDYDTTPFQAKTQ
#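 20 nM HPGD preincubated 15 min at room temperature with compound in 50 mM Tris-HCl pH 8, 0.01% Tween 20. Started with 1 mM NAD+ and 30 uM prostaglandin E2; NADH fluorescence (360/450 nm) read 5 times over 30-s intervals, last minus first.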
# HTT ATP protect – cytoprotection in Huntington HTT-Q103 PC12 cell model | Potency, µM (series often up to 56.4 µM), for the others: cytoprotection (ATP increase), usual class: activators | 0.14% of 230,000 active | PC12 HTT-Q103 induced, cytoprotection, ATP luminescence, 40 h; also: % of control where 0% means no effect; nearly all actives have a fitted effect of over 45% in size
#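 PC12 cells stably carrying ecdysone-inducible Htt exon 1 (Q103)–GFP were induced with 100 nM tebufenozide (final) alongside library compounds in a dose series. Cytoprotection was scored as retained ATP by ATPlite luminescence.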
# Lamin A splicing – modulators of lamin A splicing | HeLa LMNA splicing GFP/RFP minigene ratio, 48 h | Potency, µM (titrated, usually from 46.1 µM), without a hit: top-dose ratio change, negative = inhibition, most hits filed as inhibitors | 0.01% of 200,000 active | AID 1487; active = well fitted inhibition curve with a large enough effect in the signal ratio, with a control signal flat, not every such curve was filed as active; inconclusive = small, poorly fitted or top-dose-only effect, or effect the other way, or a change in a side signal; the % refers to the signal ratio; also: % is scaled to controls: 0 for no effect and ±100 for the full control effect
#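 S3 HeLa stable clones carrying a lamin A-EGFP splicing minigene plus DsRed2 were seeded at 600 cells/well in Opti-MEM with 2% FBS, pin-dosed and incubated 48 h at 37°C. Acumen cytometry (488 nm) gave the GFP/RFP total-intensity ratio.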
# The depositor's hits bear a star; ? = inconclusive; . = not tested or not shown; ! = not active in a repeat; [ ] = dose if it differs, or a comment. Sampled rows, rich in hits. Any-hit rate of the full collection: about 8.8%. Unless noted, calls follow the shape of the dose curve; as a rule, active = well fitted curve in the direction sought with a large enough effect; inconclusive = small, poorly fitted or top-dose-only effect, or another doubt; inactive = no such curve, though single readings can be large; an effect the other way counts as inactive or inconclusive. Potency is read from the fitted curve at half-maximal effect.
SMILES,ALDH1A1 block,HTT aggregate,HPGD block,HTT ATP protect,Lamin A splicing
Cc1ccc2c(c1)C1CN(C)CCC1N2C(=O)c1cccs1 (configuration not stated),.,2%[9.22 µM],.,-2%[10 µM],.
c1ccc(CC(NCc2ccco2)c2ccccc2)cc1 (configuration not stated),-5%,-5%,.,-13%,7%[9.22 µM]
CC(=NCCN1CCOCC1)c1c(O)n(C2CCCCC2)c(=O)[nH]c1=O,14µM*,0%,0%,-16%,?
CC(C)Nc1ccc(Nc2ccccc2)cc1,8.9µM*,-29%,-14%,5%,1.4µM*
O=c1[nH]c(=S)[nH]c(O)c1N=Nc1ccc(-c2ccccc2)cc1[N+](=O)[O-],?,31%,.,-29%,?
CC(=O)OC1C[C@]2(C)C(C(C)=O)CCC2C2CCC3=CC(=O)CC[C@@]3(C)C12 (some centres not stated),?,.,0%,-59%,.
CN1CCN(c2ccc(N)cc2)CC1,32µM*,12%,-13%,22%,-11%
CC(=NCC1CCCO1)c1c(O)n(C2CCCCC2)c(=O)[nH]c1=O (configuration not stated),.,3%[9.22 µM],.,10%[10 µM],.
O=C(c1ccc(N2CCCCCC2)c([N+](=O)[O-])c1)N1CCC2(CC1)OCCO2,11µM*,-9%,.,?,13%[46 µM]
S=c1[nH]nc(C2CC2)n1Cc1ccccc1,14µM*,23%,.,-6%,-11%[46 µM]
CC1(C)CN=C(Nc2ccc(F)c(Cl)c2)S1,.,-7%[9.22 µM],.,13%[10 µM],.
NC(CCl)=N[C@H]1CN2CCC1CC2,?,.,-2%,16%[10 µM],.
O=C(O)c1cc(N=Nc2ccc([As](=O)(O)O)cc2)ccc1O,2%[13.5 µM],.,-12%,-8%[10 µM],.
CC(C)(C)C(=O)C1C(=O)c2ccccc2C1=O,16µM*,.,-11%,-52%,.
Cc1cc(/C=C2/C(=O)NC(=O)N(C)C2=O)c(C)n1-c1ccccc1,2%,-19%[9.22 µM],.,-34%,?
CC(C)c1ccc(-n2c(O)c(/C=N/NC(=O)c3ccccc3O)c(=O)[nH]c2=S)cc1,.,16%[9.22 µM],.,14%[10 µM],.
O=C(O)[C@@H](Br)[C@H](Br)C(=O)O,15%[13.5 µM],.,-4%,9%[10 µM],.
Oc1cc(O)c2c(c1)OC(c1cc(O)c(O)c(O)c1)C(O)C2 (configuration not stated),?,.,16µM*,-58%,.
C=C1CC[C@H](O)C/C1=C/C=C1\CCC[C@]2(C)[C@@H]([C@H](C)CCCC(C)C)CC[C@@H]12,?,27%,?,23%,.
C=CCN1C(=O)NC(=O)C(Cc2ccc(OC)c(OC)c2)C1=O (configuration not stated),25µM*,?,-6%,-17%[10 µM],-11%
C[C@@H]1CC[C@@]2(OC1)O[C@H]1[C@@H](O)[C@H]3[C@@H]4CC[C@H]5C[C@@H](O[C@@H]6O[C@H](CO)[C@H](O[C@@H]7O[C@H](CO)[C@@H](O)[C@H](O[C@@H]8OC[C@@H](O)[C@H](O)[C@H]8O)[C@H]7O[C@@H]7O[C@H](CO)[C@@H](O)[C@H](O[C@@H]8O[C@H](CO)[C@@H](O)[C@H](O)[C@H]8O)[C@H]7O)[C@H](O)[C@H]6O)[C@H](O)C[C@]5(C)[C@H]4CC[C@]3(C)[C@H]1[C@@H]2C,20µM*,.,-5%,-83%,.
O=c1cccc2n1C[C@H]1C[C@@H]2CN(CCO)C1,.,.,.,20%,.
CCOC(=O)CC1=C(C(=O)OCC)C2(C(=O)N1CC(=O)OC)C(C#N)=C(N)Oc1ccccc12 (configuration not stated),1.1µM*,13%,-9%,-21%,9%
CC(C)(C)c1ccccc1O,32µM*,.,-6%,-4%,.
COc1cc2c(cc1OC)[C@@H]1C(=O)c3ccc(OC)c(CC=C(C)C)c3OC1CO2 (some centres not stated),?,.,-28%,.,?
SMILES,ALDH1A1 block,HTT aggregate,HPGD block,HTT ATP protect,Lamin A splicing
CC(=O)[O-].CC(=O)[O-].CC(=O)[O-].[Cr+3],6%,.,-7%,-57%,.
CCCC[N+](=O)[O-],?,.,-5%,-14%,.
CN1C(=O)NC(=O)/C(=C/c2ccc([N+](=O)[O-])o2)C1=O,?,-5%[9.22 µM],.,8%[10 µM],.
O=c1cc(-c2ccc(O)c(O)c2)oc2cc(O)cc(O)c12,20µM*,-32%[9.22 µM],11µM*!,?,?
O=C1NC(=O)C(=Cc2coc3ccccc3c2=O)C(=O)N1,3.5µM*,-14%,.,11%,.
CN1CCN(c2ccc(C=O)cc2)CC1,13µM*,19%,-5%,24%,11%
C=CCn1c(O)c(C=NCCN2CCNCC2)c(=O)[nH]c1=O,?,0%[9.22 µM],-12%,-12%,6%
CN1CCC(O)(c2ccc(Cl)cc2)C(C(=O)c2ccc(Cl)cc2)C1 (configuration not stated),0.11µM*,8%[9.22 µM],.,-29%,?
COC(=O)C1=Nc2ccccc2/C1=C\c1c(O)n(-c2cc(OC)ccc2OC)c(=O)[nH]c1=O,?,-10%,14µM*,.,3%
CN1C(=O)C(=Cc2ccc(N3CCCCCC3)o2)C(=O)N(C)C1=S,?,-24%,-15%,-35%,8%
CCC12C=CCN3CCC4(c5ccc(OC)cc5N(C)C4[C@@](O)(C(=O)OC)C1OC(C)=O)C32 (some centres not stated),-5%,.,-7%,.,-6%
NCCNCCNCCNCCN,32µM*,17%,-8%,?,?
CN(C)c1ccc(N=O)cc1,0.4µM*,.,-14%,-88%,.
C=CCc1cc(C=C2C(=O)NC(=O)NC2=O)cc(OC)c1OCc1ccc(C(=O)O)cc1,11µM*,-14%,.,-23%,.
CC1C(=O)OC2C1CC[C@@]1(C)C=CC(=O)[C@@]3(C)O[C@@]213 (some centres not stated),4%,.,3%,35µM*,.
Cc1ccc(N2C(=O)NC(=O)C3(Cc4ccccc4N4CCN(c5ccccc5)CC43)C2=O)cc1 (configuration not stated),22µM*,-13%,.,-32%,0%
N[C@H](Cn1cc(I)c(=O)[nH]c1=O)C(=O)O,.,.,.,-13%[1.9 µM],.
COP(=S)(OC)SCN1C(=O)c2ccccc2C1=O,?,6%,20µM*,-8%,10%
CCCCCCCCCCCC[N+](C)(C)CCOc1ccccc1,14µM*,?,-6%,-219%,?
C[C@@]12CC[C@H](O)C[C@@H]1CC[C@H]1[C@@H]2C[C@@H](O)[C@]2(C)[C@@H](C3=CC(=O)OC3)CC[C@]12O,-3%[20.9 µM],.,-6%,?,?
Cc1c(C=O)c2ccccc2n1Cc1cccc(F)c1,-12%,0%,-11%,-7%[0.074 µM],-2%
O=c1[nH]c(=O)n(CCc2ccc(F)cc2)c(O)c1C=NCc1ccc2c(c1)OCO2,11%,1%,?,5%[10 µM],-9%
O=C(O)/C=C\C(=O)Nc1ccc(Oc2ccc(Br)cc2)cc1,1.4µM*,.,.,.,22%[46 µM]
CC(C)(C)OC(=O)N1CC[C@H]1COc1cnc[c]([Sn]([CH3])([CH3])[CH3])c1,3%[13.5 µM],.,1%,-44%[10 µM],.
O=C(c1ccc2c(c1)OCO2)N1CCC2(CC1)OCCO2,5%,-8%,25µM*,-7%,4%
O=C1NC(=O)N(CCC2=CCCCC2)C(=O)/C1=C/c1ccc(O)cc1,0.79µM*,3%,11µM*,15%[10 µM],-2%
